The panel holds about 83,000 compounds, 20% with a hit somewhere; the sample as a whole holds those more often.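 How to read the values: 0–100, growth inhibition (40 = 60% inhibited); 0, no net growth; -100 to 0, cell death (-40 = 40% of starting cells died; -100 = all dead).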 Active and inactive are the calls of the source. Rule for the calls: active = growth percent below 10; inactive = the rest.
Tested on: UO-31 renal
Test: NCI-60 one-dose screen, 48 h (100 = growth as untreated, 0 = no growth, -100 = all killed)
Conditions: 10 µM unless noted

Structure (SMILES)	growth
COC(=O)C1=CCC(n2cnc3c(N)ncnc32)O1 (stereo not given)	91.5% (inactive)
CCN(Cc1cccc(S(=O)(=O)[O-])c1)c1ccc(C(=C2C=CC(=[N+](CC)Cc3cccc(S(=O)(=O)O)c3)C=C2)c2ccccc2S(=O)(=O)O)cc1	85.9% (inactive)
CC(NC(=O)Oc1cccc2ccccc12)c1ccccc1 (stereo not given)	61.1% (inactive)
OC(c1cc(-c2cccc(Cl)c2)nc2ccccc12)C1CCCCN1 (stereo not given)	-44.8% (active)
O=C(Nc1ccccc1OC(=O)c1ccccc1)c1ccccc1	77.4% (inactive)
Cc1ccccc1NC(=O)NC(CC(N)=O)c1ccc2c(c1)nc(-c1cccc(Oc3ccc(C(C)(C)C)cc3)c1)n2CCCN1CCCCC1C (stereo not given)	88.6% (inactive)
O=C(C(=O)c1cc(Br)ccc1O)c1cc(Br)ccc1O	24.8% (inactive)
Fc1ccccc1C1c2ccccc2-c2nccn21 (stereo not given)	93.7% (inactive)
COc1cc(/C=C\C(C)=N\Nc2ccccc2)ccc1O	66% (inactive)
COc1cc(/C=N/NC(=O)c2ccc(C(F)(F)F)nc2Nc2ccc(Cl)cc2C)ccc1O	0.291% (active)
O=Cc1ccccc1C(=O)O	90% (inactive)
COc1cc(NC(=O)NCc2ccco2)ccc1-c1ccc(NC(=O)NCc2ccco2)cc1OC	73.4% (inactive)
COc1cccc(/C=N/Nc2nc3ccccc3s2)c1OC	85.1% (inactive)
O=C(N/N=C/c1ccc(Cl)cc1Cl)c1ccccc1Nc1cccc(C(F)(F)F)c1	25.7% (inactive)
COc1ccc(NS(=O)(=O)N2CCCCC2)cc1	76.4% (inactive)

Source: PubChem BioAssay (NCI)
